Reference: PubChem BioAssay (NCI)
The panel holds about 83,000 compounds, 20% with a hit somewhere; the sample as a whole holds those more often.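 A percent growth of 40 corresponds to 60% growth inhibition; 0 means no net growth; -100 means all cells died. Active threshold: below 10.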 Values without a mark were called inactive. Active and inactive are the calls of the source.

Legend:
Assay in all cases: NCI-60 one-dose screen, 48 h (100 = growth as untreated, 0 = no growth, -100 = all killed)
Details in all cases: 10 µM unless noted
NCI-H23 lung = system: NCI-H23 lung
NCI-H226 lung = system: NCI-H226 lung
NCI-H322M lung = system: NCI-H322M lung
HOP-62 NSCLC = system: HOP-62 NSCLC
NCI-H460 lung = system: NCI-H460 lung
HOP-92 NSCLC = system: HOP-92 NSCLC
NCI-H522 lung = system: NCI-H522 lung
A549/ATCC NSCLC = system: A549/ATCC NSCLC
786-0 renal = system: 786-0 renal
COLO 205 colon = system: COLO 205 colon
DU-145 prostate = system: DU-145 prostate
K-562 leukemia = system: K-562 leukemia
MALME-3M melanoma = system: MALME-3M melanoma
MDA-MB-231 breast = system: MDA-MB-231 breast
RXF 393 renal = system: RXF 393 renal
SF-268 CNS = system: SF-268 CNS
SF-295 CNS = system: SF-295 CNS
SF-539 CNS = system: SF-539 CNS
UACC-257 melanoma = system: UACC-257 melanoma
M14 melanoma = system: M14 melanoma

SMILES	growth (NCI-H23 lung)	growth (NCI-H226 lung)	growth (NCI-H322M lung)	growth (HOP-62 NSCLC)	growth (NCI-H460 lung)	growth (HOP-92 NSCLC)	growth (NCI-H522 lung)	growth (A549/ATCC NSCLC)	growth (786-0 renal)	growth (COLO 205 colon)	growth (DU-145 prostate)	growth (K-562 leukemia)	growth (MALME-3M melanoma)	growth (MDA-MB-231 breast)	growth (RXF 393 renal)	growth (SF-268 CNS)	growth (SF-295 CNS)	growth (SF-539 CNS)	growth (UACC-257 melanoma)	growth (M14 melanoma)
COc1ccc(/C=N/NC(=O)Cn2nnc3ccccc32)cc1	101%	96.4%	89.1%	99.9%	96.6%	104%	90.9%	96.5%	103%	109%	117%	93%	103%	107%	93.7%	85.5%	103%	105%	95.2%	109%
Cc1cc2c(C(C)C)c(O)c(O)c(/C=N/O)c2c(O)c1-c1c(C)cc2c(C(C)C)c(O)c(O)c(/C=N/O)c2c1O	27.3%	33.2%	35.9%	11.8%	2.59% (active)	8.85% (active)	-25.7% (active)	4.66% (active)	22.2%	2.49% (active)	-93.8% (active)	-9.09% (active)	51%	25.5%	-1.98% (active)	26.3%	16.7%	-11.3% (active)	11.6%	7.91% (active)
COc1cc2cc(Oc3ccc(NC(=O)Nc4ccc(F)c(C(F)(F)F)c4)cc3)c(C)nc2cc1OCCN1CCCCC1	34.2%	81.1%	69.5%	95.4%	-69.2% (active)	33.5%	-66.6% (active)	-45.9% (active)	61.9%	-64% (active)	-24.2% (active)	-34.7% (active)	-87.9% (active)	27.6%	59.5%	76.6%	72.8%	75.3%	-52.5% (active)	-86.8% (active)
O=C1/C(=C/c2cccc(Br)c2)COc2ccc(O)c(O)c21	17%	83.4%	25.7%	-30.8% (active)	5.86% (active)	-41.1% (active)	-67.6% (active)	11.2%	-86.9% (active)	6.56% (active)	-7.02% (active)	10.3%	-44.9% (active)	-26.7% (active)	-56.5% (active)	-23.9% (active)	34.8%	-85.4% (active)	10.9%	-5.09% (active)
CNc1nc2ncc(-c3c(C)noc3C)cc2n1Cc1ccccc1	55.5%	56.6%	67.1%	41.4%	64.9%	7.09% (active)	57.1%	54.4%	43.3%	29.8%	79.4%	49.3%	45.4%	50.3%	54.1%	80.7%	57.4%	41%	42.3%	31.5%
COC(=O)[C@H]1Cc2c([nH]c3ccccc23)[C@H](c2ccc3c(c2)OCO3)N1	99.7%	98.5%	98.9%	107%	106%	84.9%	83.2%	105%	98.5%	118%	101%	99.3%	99.8%	98.5%	109%	96.3%	99.8%	92.8%	107%	108%
COc1ccc(Cn2cc(C(=O)N=Nc3c(O)[nH]c4ccc(Br)cc34)nn2)cc1	102%	97.5%	102%	111%	111%	114%	89.1%	95.1%	99.6%	115%	93.7%	88.1%	-89.9% (active)	108%	99.8%	94.1%	95.8%	104%	102%	111%
